Data reported in the supplement of paper PMC10849652.
About 8,800 targets were measured; listed, in parts, are those with a hit and a random draw of the rest. About 0.5% of all pairs of compound and target were hits.

Compound: C[C@H](Nc1ncnc2nc[nH]c12)c1cc2cccc(Cl)c2c(=O)n1-c1ccccc1 [duvelisib]
Experiment: log2 fold change, soluble protein after heating vs DMSO (PISA); higher = thermal stabilisation; K562 lysate, 10 uM; active = over 0.2 and 3.5 SD of the protein, either way, in both replicates (recomputed)
Summary of the method: (§1)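 The values are log-two fold changes in thermal stability compared with solvent controls and come from duplicates. They were obtained by TMTpro 16plex LC-MS/MS, with channel sums equalised, on the supernatant after 21,000xg for 90 min. That supernatant came from crude K562 extract at 1 mg/mL protein treated with 10 μM compound for 30 min, heated for 3 min across 48°C-58°C, pooled and brought to 0.5% NP-40 at 4°C.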

Sequence of UniProt O60566 (O60566 whole entry, looked up): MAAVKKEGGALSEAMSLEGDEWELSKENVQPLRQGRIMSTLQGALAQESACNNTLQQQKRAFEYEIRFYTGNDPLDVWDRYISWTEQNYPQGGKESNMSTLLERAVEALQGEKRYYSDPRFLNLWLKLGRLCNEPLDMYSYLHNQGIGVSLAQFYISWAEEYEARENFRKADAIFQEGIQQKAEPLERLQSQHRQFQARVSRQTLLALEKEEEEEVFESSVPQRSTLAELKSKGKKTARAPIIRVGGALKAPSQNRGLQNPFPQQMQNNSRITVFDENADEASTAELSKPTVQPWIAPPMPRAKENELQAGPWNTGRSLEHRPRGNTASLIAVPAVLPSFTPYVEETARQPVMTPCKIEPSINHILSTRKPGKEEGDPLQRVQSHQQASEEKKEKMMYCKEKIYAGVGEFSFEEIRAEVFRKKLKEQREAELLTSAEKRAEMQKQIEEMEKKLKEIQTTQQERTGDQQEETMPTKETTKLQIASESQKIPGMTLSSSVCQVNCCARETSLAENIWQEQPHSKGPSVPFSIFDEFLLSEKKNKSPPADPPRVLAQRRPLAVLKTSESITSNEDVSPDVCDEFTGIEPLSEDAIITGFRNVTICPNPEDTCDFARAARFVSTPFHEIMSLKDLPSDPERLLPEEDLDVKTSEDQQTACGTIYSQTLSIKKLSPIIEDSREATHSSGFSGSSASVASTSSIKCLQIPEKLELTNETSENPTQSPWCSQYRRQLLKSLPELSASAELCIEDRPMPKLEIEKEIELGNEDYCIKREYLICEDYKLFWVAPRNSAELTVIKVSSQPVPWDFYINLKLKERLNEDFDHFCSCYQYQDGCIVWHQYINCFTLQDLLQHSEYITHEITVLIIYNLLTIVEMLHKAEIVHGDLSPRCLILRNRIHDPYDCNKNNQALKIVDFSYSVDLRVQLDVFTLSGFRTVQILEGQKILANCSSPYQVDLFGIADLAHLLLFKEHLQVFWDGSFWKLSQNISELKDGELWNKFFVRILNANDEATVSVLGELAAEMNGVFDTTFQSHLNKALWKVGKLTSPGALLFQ
Sequence of UniProt Q7Z3E2 (Q7Z3E2 whole entry, looked up): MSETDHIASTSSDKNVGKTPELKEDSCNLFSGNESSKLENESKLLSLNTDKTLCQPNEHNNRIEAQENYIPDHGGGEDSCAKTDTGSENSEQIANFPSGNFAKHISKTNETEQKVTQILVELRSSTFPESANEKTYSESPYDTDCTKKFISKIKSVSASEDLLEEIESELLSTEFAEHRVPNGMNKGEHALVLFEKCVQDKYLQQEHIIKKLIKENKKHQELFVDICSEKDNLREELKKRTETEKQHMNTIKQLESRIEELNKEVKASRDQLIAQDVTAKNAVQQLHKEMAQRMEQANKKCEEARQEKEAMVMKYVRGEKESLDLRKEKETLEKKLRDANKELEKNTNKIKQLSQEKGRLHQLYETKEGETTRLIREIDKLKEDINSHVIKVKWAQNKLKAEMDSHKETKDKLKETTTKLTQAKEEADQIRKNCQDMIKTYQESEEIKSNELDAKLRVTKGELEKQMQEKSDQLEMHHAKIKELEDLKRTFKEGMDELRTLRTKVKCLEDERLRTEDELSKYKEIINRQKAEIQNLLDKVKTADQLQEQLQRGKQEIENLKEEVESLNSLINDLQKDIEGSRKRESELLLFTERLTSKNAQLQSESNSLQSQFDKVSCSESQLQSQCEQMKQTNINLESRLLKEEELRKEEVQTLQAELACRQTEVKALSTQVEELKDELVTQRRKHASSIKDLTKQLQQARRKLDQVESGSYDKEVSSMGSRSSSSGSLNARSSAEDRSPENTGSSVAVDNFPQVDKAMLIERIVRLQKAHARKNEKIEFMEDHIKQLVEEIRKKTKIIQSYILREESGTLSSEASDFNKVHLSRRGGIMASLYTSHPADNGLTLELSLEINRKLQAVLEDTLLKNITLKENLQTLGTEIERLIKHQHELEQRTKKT
Sequence of UniProt Q8N4Q1 (Q8N4Q1 whole entry, looked up): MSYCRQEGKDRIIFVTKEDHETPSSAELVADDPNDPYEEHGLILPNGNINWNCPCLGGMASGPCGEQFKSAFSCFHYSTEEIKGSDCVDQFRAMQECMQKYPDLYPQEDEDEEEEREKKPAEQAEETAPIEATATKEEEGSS
Sequence of UniProt O14981 (O14981 whole entry, looked up): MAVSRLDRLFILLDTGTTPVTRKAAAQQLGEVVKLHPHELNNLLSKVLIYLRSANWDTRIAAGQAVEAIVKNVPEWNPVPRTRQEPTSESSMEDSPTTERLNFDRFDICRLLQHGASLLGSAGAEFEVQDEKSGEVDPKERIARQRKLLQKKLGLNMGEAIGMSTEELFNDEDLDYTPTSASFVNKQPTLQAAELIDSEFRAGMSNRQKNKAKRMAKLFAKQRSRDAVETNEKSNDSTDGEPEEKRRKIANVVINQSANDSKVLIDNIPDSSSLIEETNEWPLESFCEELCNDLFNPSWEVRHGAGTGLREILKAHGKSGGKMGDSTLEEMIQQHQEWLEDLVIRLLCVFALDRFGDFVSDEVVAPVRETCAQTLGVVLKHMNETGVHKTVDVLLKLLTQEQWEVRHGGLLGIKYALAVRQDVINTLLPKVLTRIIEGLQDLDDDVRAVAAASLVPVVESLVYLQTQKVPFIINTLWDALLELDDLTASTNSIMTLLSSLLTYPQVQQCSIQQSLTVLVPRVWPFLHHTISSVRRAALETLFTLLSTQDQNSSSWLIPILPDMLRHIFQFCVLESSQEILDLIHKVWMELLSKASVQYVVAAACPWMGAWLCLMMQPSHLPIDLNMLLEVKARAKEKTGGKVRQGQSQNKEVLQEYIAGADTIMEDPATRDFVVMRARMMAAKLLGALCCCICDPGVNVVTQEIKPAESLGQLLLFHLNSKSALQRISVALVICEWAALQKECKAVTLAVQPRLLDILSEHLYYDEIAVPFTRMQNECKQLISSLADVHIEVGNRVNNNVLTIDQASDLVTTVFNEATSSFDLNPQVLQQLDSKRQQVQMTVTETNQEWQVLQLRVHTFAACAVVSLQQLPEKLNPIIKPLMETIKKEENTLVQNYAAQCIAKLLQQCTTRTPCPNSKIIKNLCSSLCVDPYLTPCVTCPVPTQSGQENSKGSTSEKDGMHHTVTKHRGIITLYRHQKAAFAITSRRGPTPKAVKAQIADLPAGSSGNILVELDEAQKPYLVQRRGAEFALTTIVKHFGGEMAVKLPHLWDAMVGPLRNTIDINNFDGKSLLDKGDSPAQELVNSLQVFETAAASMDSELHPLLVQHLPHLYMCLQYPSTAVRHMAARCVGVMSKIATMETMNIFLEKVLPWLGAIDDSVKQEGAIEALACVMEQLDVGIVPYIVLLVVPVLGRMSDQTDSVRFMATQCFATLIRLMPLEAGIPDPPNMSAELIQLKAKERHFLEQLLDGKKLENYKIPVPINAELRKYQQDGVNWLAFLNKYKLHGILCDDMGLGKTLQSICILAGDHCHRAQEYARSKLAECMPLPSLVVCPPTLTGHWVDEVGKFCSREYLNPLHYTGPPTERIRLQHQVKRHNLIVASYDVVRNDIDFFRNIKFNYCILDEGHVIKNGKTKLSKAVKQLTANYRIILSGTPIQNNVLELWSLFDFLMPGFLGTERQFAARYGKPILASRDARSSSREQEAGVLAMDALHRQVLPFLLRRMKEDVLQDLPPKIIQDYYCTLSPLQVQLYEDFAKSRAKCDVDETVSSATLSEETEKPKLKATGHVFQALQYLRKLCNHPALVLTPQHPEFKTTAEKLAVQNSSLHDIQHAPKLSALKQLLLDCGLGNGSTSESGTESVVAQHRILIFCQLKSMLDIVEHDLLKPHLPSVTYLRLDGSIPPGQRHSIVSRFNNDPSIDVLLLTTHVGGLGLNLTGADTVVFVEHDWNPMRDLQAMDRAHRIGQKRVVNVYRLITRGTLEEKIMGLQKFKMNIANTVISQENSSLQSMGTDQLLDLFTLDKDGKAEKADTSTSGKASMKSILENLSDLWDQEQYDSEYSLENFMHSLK
Sequence of UniProt Q15059 (Q15059 whole entry, looked up): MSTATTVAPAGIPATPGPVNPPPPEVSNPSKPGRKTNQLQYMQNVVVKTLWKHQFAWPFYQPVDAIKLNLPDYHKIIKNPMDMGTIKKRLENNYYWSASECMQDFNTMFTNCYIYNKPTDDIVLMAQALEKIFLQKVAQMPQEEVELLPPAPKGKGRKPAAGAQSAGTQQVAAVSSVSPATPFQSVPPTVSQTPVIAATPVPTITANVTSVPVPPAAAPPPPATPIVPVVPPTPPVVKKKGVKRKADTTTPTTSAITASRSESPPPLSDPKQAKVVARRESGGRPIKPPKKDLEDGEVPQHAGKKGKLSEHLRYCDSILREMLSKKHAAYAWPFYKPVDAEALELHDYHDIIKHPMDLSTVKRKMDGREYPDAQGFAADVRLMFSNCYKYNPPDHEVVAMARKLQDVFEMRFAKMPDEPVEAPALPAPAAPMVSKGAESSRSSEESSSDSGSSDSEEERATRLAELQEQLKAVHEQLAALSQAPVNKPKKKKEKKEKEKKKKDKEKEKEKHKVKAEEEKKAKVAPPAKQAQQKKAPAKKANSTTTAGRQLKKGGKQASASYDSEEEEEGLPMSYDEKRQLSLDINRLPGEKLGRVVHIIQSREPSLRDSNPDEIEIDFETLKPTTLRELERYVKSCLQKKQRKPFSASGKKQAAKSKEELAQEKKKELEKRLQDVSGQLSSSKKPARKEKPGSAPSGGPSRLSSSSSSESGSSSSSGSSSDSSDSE
Sequence of UniProt P06493 (P06493 whole entry, looked up): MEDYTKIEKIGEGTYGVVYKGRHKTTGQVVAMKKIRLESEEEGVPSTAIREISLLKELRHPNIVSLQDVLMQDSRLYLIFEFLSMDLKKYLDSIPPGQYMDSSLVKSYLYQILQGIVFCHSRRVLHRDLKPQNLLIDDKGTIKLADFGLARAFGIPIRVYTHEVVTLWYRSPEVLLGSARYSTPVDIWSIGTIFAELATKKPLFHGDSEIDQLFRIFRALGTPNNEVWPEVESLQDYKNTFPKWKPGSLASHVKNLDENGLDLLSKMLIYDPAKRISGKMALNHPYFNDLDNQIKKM

Row | Target | log2 fold change
1 | CCAR2 (UniProt Q8N163) | -0.015 (inactive)
2 | CDK1 (UniProt P06493) | 0.031 (inactive)
3 | ATE1 isoform 2 (UniProt O95260) | -0.051 (inactive)
4 | CCDC22 (UniProt O60826) | -0.016 (inactive)
5 | ATXN2 (UniProt F8WB05) | -0.065 (inactive)
6 | CHAF1A (UniProt Q13111) | -0.035 (inactive)
7 | C2CD5 isoform 3 (UniProt Q86YS7) | -0.009 (inactive)
8 | CARNMT1 (UniProt Q8N4J0) | 0.018 (inactive)
9 | CCNC (UniProt P24863) | 0.009 (inactive)
10 | BCR (UniProt P11274) | -0.049 (inactive)
11 | CDC16 (UniProt Q13042) | 0.011 (inactive)
12 | CHCHD4 isoform 2 (UniProt Q8N4Q1) | 0.022 (inactive)
13 | BTAF1 (UniProt O14981) | 0.011 (inactive)
14 | CEP120 (UniProt Q8N960) | 0.005 (inactive)
15 | CHD4 isoform 2 (UniProt Q14839) | -0.038 (inactive)
16 | ATP11A (UniProt P98196) | 0.081 (inactive)
17 | BRD3 (UniProt Q15059) | 0.1 (inactive)
18 | ATG4B (UniProt Q9Y4P1) | 0.01 (inactive)
19 | BORCS5 (UniProt Q969J3) | 0.037 (inactive)
20 | CCPG1 isoform 5 (UniProt Q9ULG6) | 0.006 (inactive)

Row | Target | log2 fold change
21 | ATP13A1 (UniProt Q9HD20) | -0.004 (inactive)
22 | BUB1B isoform 3 (UniProt O60566) | 0.024 (inactive)
23 | CDK5 (UniProt Q00535) | 0.03 (inactive)
24 | CDAN1 (UniProt Q8IWY9) | 0.026 (inactive)
25 | CCNB1 (UniProt P14635) | 0.033 (inactive)
26 | CDC7 (UniProt O00311) | -0.007 (inactive)
27 | CCDC186 (UniProt Q7Z3E2) | 0.022 (inactive)
28 | ATG13 isoform 2 (UniProt O75143) | 0.016 (inactive)
29 | CCDC32 isoform 2 (UniProt Q9BV29) | 0.024 (inactive)
30 | CAPNS1 (UniProt P04632) | -0.015 (inactive)
31 | CDK5RAP3 isoform 4 (UniProt Q96JB5) | -0.002 (inactive)
32 | CAMK1 (UniProt Q14012) | -0.042 (inactive)
33 | CDS2 (UniProt O95674) | 0.088 (inactive)
34 | CALB2 (UniProt P22676) | 0.031 (inactive)
35 | BCKDK (UniProt O14874) | -0.008 (inactive)
36 | CARS isoform 3 (UniProt P49589) | -0.015 (inactive)
37 | CCNK isoform 4 (UniProt O75909) | 0.044 (inactive)
38 | CARD11 (UniProt Q9BXL7) | 0.029 (inactive)
39 | CANX isoform 2 (UniProt P27824) | 0.015 (inactive)
40 | BNIP1 (UniProt Q12981) | -0.059 (inactive)

Compound: Cc1cc(Nc2cc(CN3CCOCC3)c3nc(C)c(Cc4ccc(Cl)cc4F)n3n2)n[nH]1 [gandotinib]
Experiment: as above
Summary of the method: as §1

Row | Target | log2 fold change
41 | CCAR2 (UniProt Q8N163) | 0.058 (inactive)
42 | CDK1 (UniProt P06493) | -0.224 (inactive)
43 | ATE1 isoform 2 (UniProt O95260) | 0.076 (inactive)
44 | CCDC22 (UniProt O60826) | -0.056 (inactive)
45 | ATXN2 (UniProt F8WB05) | -0.028 (inactive)
46 | CHAF1A (UniProt Q13111) | 0.009 (inactive)
47 | C2CD5 isoform 3 (UniProt Q86YS7) | 0.125 (inactive)
48 | CARNMT1 (UniProt Q8N4J0) | 0.038 (inactive)
49 | CCNC (UniProt P24863) | -0.104 (inactive)
50 | BCR (UniProt P11274) | -0.013 (inactive)
51 | CDC16 (UniProt Q13042) | -0.095 (inactive)
52 | CHCHD4 isoform 2 (UniProt Q8N4Q1) | 0.217 (inactive)
53 | BTAF1 (UniProt O14981) | -0.004 (inactive)
54 | CEP120 (UniProt Q8N960) | 0.016 (inactive)
55 | CHD4 isoform 2 (UniProt Q14839) | 0.005 (inactive)
56 | ATP11A (UniProt P98196) | 0.017 (inactive)
57 | BRD3 (UniProt Q15059) | 0.147 (inactive)
58 | ATG4B (UniProt Q9Y4P1) | -0.128 (inactive)
59 | BORCS5 (UniProt Q969J3) | -0.038 (inactive)
60 | CCPG1 isoform 5 (UniProt Q9ULG6) | -0.089 (inactive)

Row | Target | log2 fold change
61 | ATP13A1 (UniProt Q9HD20) | -0.073 (inactive)
62 | BUB1B isoform 3 (UniProt O60566) | -0.04 (inactive)
63 | CDK5 (UniProt Q00535) | 0.451 (inactive)
64 | CDAN1 (UniProt Q8IWY9) | -0.073 (inactive)
65 | CCNB1 (UniProt P14635) | -0.078 (inactive)
66 | CDC7 (UniProt O00311) | 0.047 (inactive)
67 | CCDC186 (UniProt Q7Z3E2) | -0.061 (inactive)
68 | ATG13 isoform 2 (UniProt O75143) | 0.172 (inactive)
69 | CCDC32 isoform 2 (UniProt Q9BV29) | 0.025 (inactive)
70 | CAPNS1 (UniProt P04632) | 0.15 (inactive)
71 | CDK5RAP3 isoform 4 (UniProt Q96JB5) | 0.173 (inactive)
72 | CAMK1 (UniProt Q14012) | 0.187 (inactive)
73 | CDS2 (UniProt O95674) | 0.048 (inactive)
74 | CALB2 (UniProt P22676) | 0.092 (inactive)
75 | BCKDK (UniProt O14874) | -0.095 (inactive)
76 | CARS isoform 3 (UniProt P49589) | -0.045 (inactive)
77 | CCNK isoform 4 (UniProt O75909) | 0.161 (inactive)
78 | CARD11 (UniProt Q9BXL7) | -0.035 (inactive)
79 | CANX isoform 2 (UniProt P27824) | 0.026 (inactive)
80 | BNIP1 (UniProt Q12981) | -0.15 (inactive)
